The results in this text go back to PubChem BioAssay.

Structures are written as SMILES. Several values for one entry are separate records, joined by “and”; a condition that tells them apart may be missing. Identical values can stand only once. Activity calls are given as the source filed them.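 How the source made its calls, unless noted: active means inhibition at or above 50% relative to wild type and mutant plate controls; inactive means inhibition below 50%.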

Assay [1] can be described thus: inhibitors of TNFa-induced NFkB p65 translocation, primary screen, imaging, HUVEC, MLSMR starter and 10KST1 sets (AID 438;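 active means inhibition above 20% together with a positive visual image hit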;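 further: compound added about 3h40 before a 20 min TNFalpha stimulation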;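 on inhibition: signal is the nuclear over cytoplasmic p65 intensity ratio per well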). To be noted: HUVEC TNFa-induced p65 nuclear translocation; cell count: measured here: nuclei count (cytotoxicity indicator), at 2.08 µM; inhibition: at 2 µM, stronger effect = higher value, 0% TNFa-plus-vehicle, 100% no-TNFa wells.
The nature of assay [2]: inhibitors of mutant huntingtin aggregation, primary screen, imaging, exon1htt(103Q)mCFP cells, high-content imaging (AID 483;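 active means visual image review flags a hit and inhibition of aggregation exceeds 20%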;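 further: compound exposure lasted 3 days before fixation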;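 on nuclei count: percent of the per-plate median nuclei count of sample wells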). The note with it: exon1htt(103Q)mCFP cell line, aggregate imaging, at 2 µM; inhibition of aggregation: stronger effect = higher value; nuclei count: measured here: cell count, toxicity.
Assay [3] in a line: inhibitors of E-selectin induction by TNFa, primary screen, imaging, HUVEC, immunofluorescence, MLSMR starter and 10KST1 sets (AID 487;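 active means visually confirmed hit in the image check and inhibition above 20%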;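 on inhibition: signal is fraction of cell area covered by stained E-selectin grains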;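 on nuclei count: 100% = median nuclei count of all wells on the same plate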). To be noted: HUVEC TNFalpha-induced E-selectin immunofluorescence imaging, at 2 µM; inhibition: stronger effect = higher value; nuclei count: measured here: cell number, toxicity.
Assay [4] is described as follows: DUSP6 inhibitors restoring Erk phosphorylation by chemical complementation, primary imaging in DUSP6-transfected HeLa (AID 609;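 active means compounds giving at least 50% inhibition in the cell-based MKP-3 phosphatase rescue imaging test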;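 on inhibition: phospho-Erk level distribution per well compared with pooled transfected vehicle control wells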). To be noted: HeLa MKP-3 transfected, phospho-Erk imaging KS statistic, at 10 µM, cells stimulated with TPA for 15 min.
The target in assay [5] is Dual specificity protein phosphatase 6 (Homo sapiens) (UniProt Q16828). The assay is described as above. The note with it: HeLa MKP-3 transfected, phospho-Erk imaging KS statistic; at 10 µM; stronger effect = higher value; cells stimulated with TPA for 15 min.
Sequence of Dual specificity protein phosphatase 6 (Homo sapiens) (Q16828 whole entry, looked up): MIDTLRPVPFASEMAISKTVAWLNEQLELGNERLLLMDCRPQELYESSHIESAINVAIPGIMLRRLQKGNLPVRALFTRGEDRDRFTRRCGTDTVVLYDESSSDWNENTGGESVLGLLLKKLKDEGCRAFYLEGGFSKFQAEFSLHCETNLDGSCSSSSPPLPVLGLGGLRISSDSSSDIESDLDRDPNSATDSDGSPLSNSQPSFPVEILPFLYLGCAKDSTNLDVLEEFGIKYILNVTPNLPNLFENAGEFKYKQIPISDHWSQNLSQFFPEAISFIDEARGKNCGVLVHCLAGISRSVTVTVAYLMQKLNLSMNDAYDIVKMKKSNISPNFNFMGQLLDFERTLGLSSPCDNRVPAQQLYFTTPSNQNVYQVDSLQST
The target of assay [6] is Voltage-gated potassium channel subunit beta-2 (Rattus norvegicus) (UniProt P62483). The experiment in a line: KvBeta enzyme negative modulators, primary screen, biochemical, NADPH fluorescence (AID 622;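 active means fluorescence slope higher than the sample average by over 3 SD, cut at about -0.22 in these data, passing the limit was not always enough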;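 further: slope of raw intensity against log time taken from 70 to 1610 s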). To be noted: recombinant KvBeta, 4-cyanobenzaldehyde reduction, at 10 µM, stronger effect = higher value.
Sequence of Voltage-gated potassium channel subunit beta-2 (Rattus norvegicus) (P62483 whole entry, looked up): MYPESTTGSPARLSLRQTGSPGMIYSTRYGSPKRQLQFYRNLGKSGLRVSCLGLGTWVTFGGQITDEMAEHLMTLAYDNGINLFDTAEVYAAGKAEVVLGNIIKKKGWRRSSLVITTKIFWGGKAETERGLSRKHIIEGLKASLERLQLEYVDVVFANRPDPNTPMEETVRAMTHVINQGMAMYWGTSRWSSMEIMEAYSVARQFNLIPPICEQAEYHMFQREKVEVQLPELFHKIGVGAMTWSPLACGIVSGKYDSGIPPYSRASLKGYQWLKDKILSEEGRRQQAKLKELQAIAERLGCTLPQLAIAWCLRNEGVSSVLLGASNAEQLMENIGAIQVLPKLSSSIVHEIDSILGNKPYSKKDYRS
Assay [7] has the same target. The experiment in a line: KvBeta positive modulators, primary screen, biochemical, NADPH fluorescence (AID 623;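 active means NADPH fluorescence slope more negative than the mean of all samples by about 3 SD, 99.7% confidence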;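 further: fluorescence intensity change per second fitted from 20 to 320 s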). The note with it: Recombinant KvBeta, NADPH fluorescence decrease slope, 10 min; at 10 µM; stronger effect = lower value.
Assay [8] has as its target Alpha-2C adrenergic receptor (Homo sapiens) (UniProt P18825). Briefly: modulators of alpha2C/GIRK thallium flux, primary screen, cell-based, HEK293 alpha2C/GIRK1/2 (AID 624;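 active means fluorescence slope after compound addition differing from the mean of all screened samples at 99.7% confidence, in either direction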;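 further: slope of fluorescence ratio to pre-addition baseline per second over 15 to 24 s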). To be noted: thallium flux BTC fluorescence, at 10 µM, actives lie on both sides.
A short description of assay [9]: inhibitors of larval lipid processing in zebrafish, primary screen, whole organism, PED6 fluorescence, gall bladder and intestine (AID 686;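 active means a full or partial loss of lipid-probe fluorescence in the fish gall bladder, intestine or both, judged by eye; inactive means no fluorescence loss, or compound toxic to the fish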;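 further: larvae 5 to 7 days old with five fish per well; signal comes from phospholipase A2 cleavage of quenched PED6 carried via bile; overnight exposure to compound and PED6 before scoring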). The note with it: Zebrafish larvae PED6 lipid processing, fluorescence scoring; screened at 20 µM (by protocol).
The nature of assay [10]: inhibitors of Chlamydomonas gravitaxis, primary screen, whole organism, Chlamydomonas reinhardtii, WT vs cilia-less mutant, absorbance, 96-well (AID 463189).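 Further: 0% = wild type cc124 cells in DMSO and 100% = ciliumless bld1 mutant cells.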 To be noted: OD600 absorbance, 2 days, at 10 µM, stronger effect = higher value.
The nature of assay [11]: inhibitors of Sendai virus-induced IRF3 signaling, primary screen, TLR/RLR signaling modifier project, cell-based, Sendai virus stimulus, luciferase, 10K MLSCN set (AID 602276;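 active means inhibition at or above 50% at 10 µM; inactive means inhibition below 50%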;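 further: firefly luciferase from ISG56 promoter only with Renilla not read in this screen; 0% = Sendai virus plus DMSO and 100% = medium plus DMSO without virus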). To be noted: HEK293 RL24 IRF3 luciferase reporter, at 10 µM, stronger effect = higher value. For orientation: Reporter assays use an easily measured gene product as a stand-in for the process of interest.
Assay [12] can be described thus: inhibitors of poly I:C-induced TLR3 signaling, primary screen, cell-based, poly I:C stimulus, luciferase, 10K MLSCN set (AID 602277;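 active means inhibition of the reporter signal at or above 50%; inactive means inhibition below 50%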). To be noted: HEK293-TLR3 RL24 IRF3 luciferase reporter, at 10 µM, stronger effect = higher value.
[13] abbreviates: measured here: cell density z-score.
The mark [14] stands for this setting: measured here: nuclear c-Myc green intensity z-score.
The mark [15] stands for this setting: measured here: nuclear pErk red intensity z-score, stronger effect = higher value.

For orientation: inhibition means the change of the read-out against control, counted positive when it falls.

Sequence of Alpha-2C adrenergic receptor (Homo sapiens) (P18825 whole entry, looked up): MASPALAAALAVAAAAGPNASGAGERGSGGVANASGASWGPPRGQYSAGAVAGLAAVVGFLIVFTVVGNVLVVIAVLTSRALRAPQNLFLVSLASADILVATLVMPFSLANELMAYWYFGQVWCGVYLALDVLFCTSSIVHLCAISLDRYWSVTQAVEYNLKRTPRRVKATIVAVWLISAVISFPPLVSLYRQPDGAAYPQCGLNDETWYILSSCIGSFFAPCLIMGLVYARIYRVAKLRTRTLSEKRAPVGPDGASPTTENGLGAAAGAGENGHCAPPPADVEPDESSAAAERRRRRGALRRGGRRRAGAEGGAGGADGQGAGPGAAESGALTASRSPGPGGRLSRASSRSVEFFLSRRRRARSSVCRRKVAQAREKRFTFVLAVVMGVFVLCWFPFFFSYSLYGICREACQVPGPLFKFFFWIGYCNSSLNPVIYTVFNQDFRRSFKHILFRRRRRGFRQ

Regarding `Cc1cn([C@H]2C[C@H](N=[N+]=[N-])[C@@H](CO)O2)c(=O)[nH]c1=O`, in [1], the cell count was found to be 663. The inhibition in assay [1] was -4% (inactive); in [3] it was -133% (inactive); in [5], -6.41% (inactive); in assay [10], -6.84% (inactive); in [11], 17.8% (inactive); in assay [12], 37% (inactive). Moreover, the inhibition of aggregation in [2] is 1.9% (inactive). Moreover, the nuclei count in assay [2] was 102%; in assay [3], 128%. Moreover, the results for the z-score in assay [4] (setting [13]), in assay [4] (setting [14]) and in assay [4] (setting [15]) were -0.406, -0.912 and 2.26, respectively. Moreover, the fluorescence slope in assay [6] is -0.476 (inactive). The NADPH fluorescence slope in assay [7] was 3.5e-07 (inactive). Besides, the slope in assay [8] is 0.00535 (inactive). Besides, the compound was called inactive in assay [9].

Take `O=C1OC(c2ccc(O)cc2)(c2ccc(O)cc2)c2ccccc21`: in [1], the cell count is 608. For the same compound, the inhibition in assay [1] was -5% (inactive); in assay [3], -50.7% (inactive); in [5], 21.2% (inactive); in [10], -5.48% (inactive); in [11], 11.5% (inactive); in assay [12], 41.9% (inactive). In [2], the inhibition of aggregation is 4.4% (inactive). Further, the nuclei count is 77.9% in assay [2] and 116% in assay [3]. Also, the z-score in [4] (setting [13]) is 2.02; in assay [4] (setting [14]), -0.265; in assay [4] (setting [15]) it was -1.6. Further, the fluorescence slope in [6] is -0.449 (inactive). Moreover, the NADPH fluorescence slope in [7] was -6.8e-05 (inactive). The slope in assay [8] is 0.00467 (inactive). In addition, in assay [9], the result was inactive.

As for `CCN(CC)CCN1C(=O)C(=O)/C(=C(/O)c2ccc(OC(C)C)cc2)C1c1ccncc1` (stereo not given), the cell count in assay [1] amounted to 529. The inhibition in assay [1] is -5.6% (inactive); in [3] it was -8.2% (inactive); in assay [5], -6.48% (inactive); in assay [10], -14% (inactive); in assay [11], 8.32% (inactive); in [12], 8.84% (inactive). In [2], the inhibition of aggregation was 3% (inactive). Further, the nuclei count was determined as 116% in assay [2] and 104% in [3]. Further, the z-score in [4] (setting [13]) was -0.653; in assay [4] (setting [14]) it was -0.46; in [4] (setting [15]), -0.356. Further, the fluorescence slope in assay [6] was -0.356 (inactive). Further, the NADPH fluorescence slope in assay [7] was 4.4e-05 (inactive). For the same compound, in [8], the slope is 0.00527 (inactive). The result in [9] was inactive.

Regarding `CNCCCC12CCC(c3ccccc31)c1ccccc12`, in assay [1], the cell count was determined as 541. Besides, the inhibition in assay [1] is -4.8% (inactive); in [3] it was -80.6% (inactive); in assay [5] it was 3.45% (inactive); in [10] it was 6.33% (inactive) and 2.26% (inactive); in assay [11] it was -23.6% (inactive); in assay [12], 55.4% (active). Also, in [2], the inhibition of aggregation was 19.8% (inactive). Also, the nuclei count amounted to 83.4% in [2] and 114% in assay [3]. The z-score in assay [4] (setting [13]) is -1.24; in assay [4] (setting [14]), 0.435; in assay [4] (setting [15]), 1.73. Also, the fluorescence slope in assay [6] is -0.501 (inactive). Further, the NADPH fluorescence slope in assay [7] was -9.7e-05 (inactive). Moreover, the slope in assay [8] is 0.00463 (inactive). Further, the result in assay [9] was inactive.

`Nc1ccc(S(=O)(=O)c2ccc(N)cc2)cc1`: the cell count in assay [1] was determined as 511. The inhibition in assay [1] is -1.5% (inactive); in assay [3], -20.6% (inactive); in assay [5], 16.8% (inactive); in assay [10] it was 8.87% (inactive); in [11], -3.01% (inactive); in assay [12], 11.3% (inactive). Also, in assay [2], the inhibition of aggregation is 0.3% (inactive). The figures for the nuclei count in assay [2] and in assay [3] were 103% and 106%, respectively. Also, the z-score in assay [4] (setting [13]) was -0.829; in [4] (setting [14]), 0.112; in assay [4] (setting [15]), 0.308. Also, the fluorescence slope in assay [6] was -0.465 (inactive). Also, the NADPH fluorescence slope in assay [7] was 3.3e-05 (inactive). The slope in [8] was 0.00573 (inactive). Also, in assay [9], the result was inactive.

Regarding `CCCCC[C@H](O)/C=C/C1=C(CCCCCCC(=O)O)C(=O)CC1`, in assay [1], the cell count was determined as 582. In addition, the inhibition in assay [1] is -10.1% (inactive); in assay [3], -15.5% (inactive); in assay [5] it was -0.493% (inactive); in [10] it was -11.8% (inactive); in [11], 7.96% (inactive); in assay [12], 34.1% (inactive). In addition, in assay [2], the inhibition of aggregation is -18.7% (inactive). The nuclei count in assay [2] was found to be 109%; in assay [3] it was 111%. Moreover, the z-score in [4] (setting [13]) is 0.0464; in assay [4] (setting [14]), -0.541; in assay [4] (setting [15]), -1.16. Further, in [6], the fluorescence slope was -0.474 (inactive). Besides, the NADPH fluorescence slope in assay [7] is -5.2e-05 (inactive). In addition, the slope in assay [8] is 0.00393 (inactive). In addition, the result in assay [9] was inactive.

For the compound `COc1ccc(/C=C(/C#N)c2cccnc2)cc1OC`, the cell count in [1] amounted to 515. The inhibition in assay [1] is 4.6% (inactive); in assay [3], -17.2% (inactive); in assay [5], 1.48% (inactive); in assay [10], -22% (inactive); in [11], 6.71% (inactive); in assay [12], -45.5% (inactive). For the same compound, in assay [2], the inhibition of aggregation was 17.7% (inactive). In addition, the nuclei count amounted to 82.3% in assay [2] and 112% in [3]. The z-score in [4] (setting [13]) was 0.571; in assay [4] (setting [14]), -1.05; in assay [4] (setting [15]), -1.32. In addition, the fluorescence slope in [6] is -0.499 (inactive). The NADPH fluorescence slope in assay [7] is -4.4e-05 (inactive). Also, in assay [8], the slope is 0.00455 (inactive). Moreover, the call in assay [9] was inactive.

Consider `O=C1CC(c2ccccc2)NC(=O)N1` (stereo not given), for which the cell count in assay [1] was determined as 692. Moreover, the inhibition in [1] is -11.2% (inactive); in assay [3], 23% (inactive); in assay [5], 9.39% (inactive); in [10], -8.12% (inactive); in assay [11], 11% (inactive); in [12], 23.5% (inactive). The inhibition of aggregation in assay [2] is 15.5% (inactive). Further, the nuclei count in assay [2] was 100%; in assay [3] it was 127%. For the same compound, the z-score is -1.04 in [4] (setting [13]), -0.999 in assay [4] (setting [14]) and 0.572 in [4] (setting [15]). For the same compound, the fluorescence slope in [6] is -0.454 (inactive). In addition, in [7], the NADPH fluorescence slope is -0.000279 (inactive). In addition, the slope in assay [8] is 0.0044 (inactive). In assay [9], the compound was called inactive.

Turning to `Nc1ccc(S(=O)(=O)NC(=O)c2ccccc2)cc1`, the cell count in [1] was found to be 544. Also, the inhibition in [1] was 2.5% (inactive); in assay [3], -116% (inactive); in assay [5], 14.6% (inactive); in [10], 5.05% (inactive); in assay [11], 21.8% (inactive); in [12], 34.4% (inactive). Besides, in assay [2], the inhibition of aggregation is 17.5% (inactive). Further, the nuclei count in assay [2] came to 94.6%; in assay [3], 110%. Besides, the z-score was -1.45 in assay [4] (setting [13]), 0.254 in assay [4] (setting [14]) and 0.397 in assay [4] (setting [15]). Moreover, in assay [6], the fluorescence slope was -0.517 (inactive). The NADPH fluorescence slope in assay [7] was -5.5e-05 (inactive). Further, the slope in assay [8] is 0.00537 (inactive). In assay [9], the result was inactive.

As for `CC(C[N+](C)(C)C)OC(N)=O` (stereo not given), the cell count in assay [1] came to 492. The inhibition was 17.2% (inactive) in [1]; -25.7% (inactive) in [3]; 5.42% (inactive) in assay [5]; 4.16% (inactive) and 23.3% (inactive) in assay [10]; 14.7% (inactive) in assay [11]; 38.3% (inactive) in assay [12]. In addition, the inhibition of aggregation in assay [2] was -16.6% (inactive). Further, the nuclei count is 106% in assay [2] and 125% in [3]. Also, the z-score in assay [4] (setting [13]) was -0.295; in assay [4] (setting [14]), 0.566; in [4] (setting [15]) it was -0.0176. Moreover, the fluorescence slope in [6] was -0.491 (inactive). Further, the NADPH fluorescence slope in assay [7] is -6.6e-05 (inactive). Besides, the slope in assay [8] was 0.00575 (inactive). Besides, the compound was classed as inactive in assay [9].
